# Test results taken from PubChem BioAssay AID651702 (NMMLSC, 2012).
# Out of some 360,000 compounds screened, about 2,400 (0.67%) were called active.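 Rule for the calls: active = inhibition above about 55% (limit read from the data); inconclusive = no clear call, values can overlap the other calls; inactive = the rest.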 The list comes from a sample in which actives are over-represented; it also holds similar structures and randomly drawn compounds.
# Assay: LAMP-1 surface exposure blockers, TALL-104 cells – cell-based, flow cytometry, MLPCN library, primary screen (AID 651702)
# Details: TALL-104 LAMP-1 surface exposure, at 10 µM, stronger effect = higher value, cells stimulated with thapsigargin and PMA
row,SMILES,inhibition
1,COc1ccccc1CNC(=O)c1cc(-c2cc(Cl)ccc2C)n[nH]1,2.8% (inactive)
2,OC(COc1ccc(CN2CCSCC2)cc1)CN1CCCCC1 (configuration not stated),19.9% (inactive)
3,Cc1cc(NC(=O)CSc2ncc(C(F)(F)F)cc2Cl)no1,5.6% (inactive)
4,O=C(Cn1nnc(-c2ccc(CN3CCOCC3)cc2)n1)NC1CCCCC1,-4.2% (inactive)
5,CN1C(=O)/C(=C\c2ccc(-c3ccccc3)o2)SC1=S,66.7% (active)
6,COc1ccc(NC(=O)C(c2ccncc2)n2c(=O)c(-c3cc4ccccc4[nH]3)nc3ccccc32)cc1 (configuration not stated),19.8% (inactive)
7,CCCCNC(=O)C(C)N(CCN(C)C)C(=O)CCCN1C(=O)NC(c2ccc(Cl)cc2)C(C(=O)OCc2ccccc2)=C1C (configuration not stated),65.1% (active)
8,COc1ccc(CN2CCN(Cc3cn(C)nc3-c3ccccc3)CC2CCO)c(C)c1C (configuration not stated),4.6% (inactive)
9,CC1CN(C2CCN(C(=O)COc3ccccc3)CC2)CC(C)O1 (configuration not stated),-2.5% (inactive)
10,CCCCCNC(=O)C(c1ccc(OC)cc1)n1c(=O)c(-c2ccccc2)nc2ccccc21 (configuration not stated),5.5% (inactive)
11,COc1ccc(CCNC(=O)CN(c2ccccc2)S(C)(=O)=O)cc1,10.8% (inactive)
12,O=C(CCn1nnc2ccccc21)OCC(=O)c1ccc([N+](=O)[O-])cc1,-4.6% (inactive)
13,C[N+](C)(C)CCNC(=O)c1c[nH]c2ccccc12,-7.5% (inactive)
14,Cc1cccc(Nc2nnc(SCC(=O)c3c(N)n(C4CC4)c(=O)[nH]c3=O)s2)c1C,0.1% (inactive)
15,COc1ccc(C2OC(CCc3ccccc3)Cc3[nH]c(=S)[nH]c(=O)c32)cc1 (configuration not stated),-3% (inactive)
16,CC(Oc1ccccc1)C(=O)Nc1c2c(nn1-c1ccccc1)CS(=O)C2 (configuration not stated),-4% (inactive)
17,CSc1ncccc1C(=O)OCC(=O)N1CCOCC1,0.7% (inactive)
18,CSCCC(NC(=O)COc1ccccc1)C(=O)N1CCN(c2cccc(C(F)(F)F)c2)CC1 (configuration not stated),1.5% (inactive)
19,COc1ccc(CCNC(=O)NS(=O)(=O)c2ccc(C)cc2)cc1OC,-3.4% (inactive)
20,Cc1cccc(N(CC(=O)Nc2ccc(-c3nc4ccc(C)cc4s3)cc2)S(C)(=O)=O)c1,68% (active)
21,CCCC(=O)NC(=S)Nc1ccc(CN2CCOCC2)cc1,-6.2% (inactive)

row,SMILES,inhibition
1,CCCC(NC(=O)c1ccccc1)c1nc2ccccc2n1Cc1ccc(C(=O)OC)o1 (configuration not stated),0.5% (inactive)
2,Cc1cc(SCC(=O)c2ccccc2)nc(SCC(=O)c2ccccc2)n1,78.5% (active)
3,CCNC(=O)COC(=O)CCNC(=O)c1cccc(C)c1,-0.6% (inactive)
4,CCOc1cc(/C=C(\C#N)c2nc(-c3cccs3)c(NC(C)=O)s2)ccc1O,69.2% (active)
5,Cc1coc2c(O)cc3c(c12)OC1(N2CCCCC2)C(=O)NCCCC31 (configuration not stated),68.1% (active)
6,COc1ccc(CC(NC(C)=O)C(=O)NC2CCN(C(=O)c3ccc(Cl)cc3)CC2)cc1 (configuration not stated),-6.3% (inactive)
7,CCOC(=O)C1(Cc2cccc(OC)c2)CCN(C(C)COC)CC1 (configuration not stated),-0.5% (inactive)
8,OCCn1c(-c2ccccc2)csc1=Nc1ccccc1,-1.3% (inactive)
9,Cc1ccc(C)c(S(=O)(=O)N2CCN(c3ncnc4sccc34)CC2)c1,-10.6% (inactive)
10,CN(C)CCNC(=O)c1cccc(-c2cnc3c(NC=O)cc(-c4cccc(C(F)(F)F)c4)cn23)c1,39.3% (inactive)
11,O=[N+]([O-])/C=C/c1ccc2c(ccn2Cc2ccccc2)c1,79.9% (active)
12,Cc1ccc(N(C(=O)CNC(=O)c2ccco2)C(C(=O)NC2CCCC2)c2ccncc2)cc1 (configuration not stated),-16.9% (inactive)
13,CCOC(=O)C1(C)CCCN(C(=O)c2ccc(N(C)C)cc2)C1 (configuration not stated),-2.4% (inactive)
14,C#CCN1C(=O)C(O)(CC(=O)c2cc(OC)ccc2OC)c2ccccc21 (configuration not stated),-1.2% (inactive)
15,COc1cccc(CN(C)CC(=O)NCc2ccccc2Cl)c1OC,-3.5% (inactive)
16,O=C(O[C@@H]1[C@H](Cc2ccccc2)NS(=O)(=O)[C@H]2C[C@@H]3C=C[C@]12O3)c1ccccc1Br,-3.7% (inactive)
17,CC(=O)c1cnc(SCC(=O)O)nc1C,-1% (inactive)
18,CCCn1nc(C(=O)Nc2ccc3nc(C)sc3c2)c2ccccc2c1=O,-2.4% (inactive)
19,CC(C)Cn1c(N)c(C(=O)NCc2cccs2)c2nc3ccccc3nc21,59.6% (active)
20,CCNC(=O)C1(C)CCCN(C(=O)c2c(C)noc2C)C1 (configuration not stated),-7.3% (inactive)
21,CC(=O)Nc1ccc(NC(=O)CN2CCCC(C)C2)c(Cl)c1 (configuration not stated),1.3% (inactive)

row,SMILES,inhibition
1,COc1ccc(-c2c(C#Cc3ccccc3)c3ccccc3n2C)cc1,-3.3% (inactive)
2,COc1ccc(-c2cn[nH]c2-c2ccc(OC)cc2)cc1,65.6% (active)
3,CCOc1cc(/C=N/NC(=O)CN2CCCCC2)ccc1O,3.8% (inactive)
4,COc1ccc(OCc2nnc3n2N=C(c2ccccc2)C(CC(=O)O)S3)cc1 (configuration not stated),32.9% (inactive)
5,CC(C(=O)NCC1CCCCC1)N(C)Cc1cccc(Cl)c1 (configuration not stated),0.2% (inactive)
6,CSc1nc2sc3c(c2c(=O)[nH]1)CCc1ccccc1-3,-6.9% (inactive)
7,COc1cccc(Nc2ncccc2C(=O)O)c1,-1.7% (inactive)
8,Cc1cccc(NC(=O)c2cccc(C(=O)Nc3cccc(C)c3C)n2)c1C,-1.9% (inactive)
9,COc1cccc(NC(=O)CSc2nccn(-c3ccc4c(c3)OCCO4)c2=O)c1,-0.2% (inactive)
10,Cc1cccc(N(C)C(=O)c2cc(S(=O)(=O)N3CCCCC3)c[nH]2)c1,-3.8% (inactive)
11,CCOC(=O)C1(CCOc2ccccc2)CCN(C(=O)c2cncs2)CC1,-0.8% (inactive)
12,COc1ccc(OC)c(NC(=O)CN(C)CCOc2ccc(Br)cc2)c1,93.7% (active)
13,COc1ccc(C2CC(c3cccs3)=NN2c2nc(C)c(C(C)=O)s2)cc1OC (configuration not stated),87.5% (active)
14,COc1ccc(S(=O)(=O)N2CCN(CC(=O)N3CCNC3=O)CC2)cc1OC,-0.1% (inactive)
15,CS(=O)(=O)N(Cc1ccc(Cl)cc1)c1ccc(C(=O)NCCSCc2ccco2)cc1,95.2% (active)
16,CC(C)Cc1nnc(NC(=O)CN2C(=O)NC3(CCCCC3)C2=O)s1,-0.9% (inactive)
17,CCOc1ccccc1Nc1nnc(SCC(=O)NCC2CCCO2)s1 (configuration not stated),-20.1% (inactive)
18,COc1ccc(C2C(C(C)=O)=C(O)C(=O)N2CCc2c[nH]c3ccccc23)cc1 (configuration not stated),0.4% (inactive)
19,CCOC(=O)CN1CC23C=CC(O2)C(C(=O)Nc2ccc(F)cc2)C3C1=O (configuration not stated),1.3% (inactive)
20,COc1ccc(OC)c(NC(=O)CN(Cc2ccc(Cl)cc2)S(C)(=O)=O)c1,6.3% (inactive)
